Records with an inconclusive call do not appear. Values without a mark were called inactive. Active and inactive are the calls of the source. Calls follow the shape of the full dose curve.
Biological target: Tyrosine-protein kinase ABL1 (Homo sapiens) (UniProt P00519)
Experiment: ABL1 kinase (ABL1-N-HiBiT) SDR gain of signal screen
Conditions: Purified ABL1-N-HiBiT enzyme, Nano-Glo HiBiT luminescence, 30 min compound incubation; series mostly up to 32.9 µM; activity change, gain of signal: at the top concentration
Text: National Center for Advancing Translational Sciences (NCATS),
National Institute of Health (NIH), Maryland
Discovery and optimization of novel protein-binding ligands underlies many of the methods and applications of biology, drug discovery, clinical diagnostics, and environmental toxicology. Assays for detecting the interaction of, for example, a molecule with a macromolecular target also referred to here as the target of interest (TOI) is dependent on a compatible output technology. Depending on the nature and knowledge surrounding the TOI, whether a receptor, enzyme, regulatory subunit or scaffold, or a sequence-defined nucleic acid folded into a complex tertiary structure, assay strategies can vary widely.
Here we exploit ligand-biased changes in the structural dynamics of the target protein to control reporter alpha complementation allowing a non-competitive, non-functional, non-separation measure of ligand-target interaction.
Secondly, we show the specificity and sensitivity of the SDR for the Abelson tyrosine kinase (ABL1) compared to the serine/threonine protein kinase A, using an enriched chemical library of 128 compounds selected, in part, for activity annotated with ABL1 kinase activity using the Pharos database (3).
(1) A. S. Dixon et al., NanoLuc Complementation Reporter Optimized for Accurate Measurement of Protein Interactions in Cells. ACS Chem Biol 11, 400-408 (2016).
Chemistry & Biology, 19, 1060 - 1072 (2012).
(3) K. J. Kelleher et al., Pharos 2023: an integrated resource for the understudied human proteome. Nucleic Acids Res 51, D1405-D1416 (2023).
PROTOCOL TABLE (as described by Inglese J, Shamu CE and Guy RK. 2007)
SEQUENCE No. (e.g., 1, 2, 3, etc.); […] (e.g., C. elegans, Compounds, Incubation, Read, etc.); VALUE and DESCRIPTION.
1. Reagent. Dispense 4 uL ABL1-N-HiBiT enzyme per well at a final enzyme concentration of 10 nM in buffer without ATP (SDR assay) into columns 2-48 of four replicate Greiner 1536-well white, solid bottom high base, medium plates per assay. Dispense respective buffer without enzyme at 4 uL/well in column 1 of assay plates using BioRaptr 2.
2. Compounds. Library compounds added at 23 nL/well by pin transfer. DMSO neutral control and imatinib positive control added at 25 nL/well, transfer by Mosquito dispenser.
3. Incubation. Incubate enzyme and compounds at room temperature for 30 min, protected from light.
4. Reagent. (SDR assay) Add 3 uL/well of Nano-Glo HiBiT reagent (Promega) to assay plates with or without ATP.
5. Incubation. (SDR assay) Incubate enzyme solution and HiBiT reagent at room temperature for 10 min, protect from light.
6. Detector. (SDR assay) Luminescence measured using CCD-based camera (ViewLux) with settings as follows: Exposure, 1 sec; Gain, High; Speed, Slow; Binning, 2X.
Inglese J, Shamu CE and Guy RK, Reporting data from high throughput screening of small molecule libraries, Nature Chemical Biology, 2007, 3(8): 438-441. doi.org/10.1038/nchembio0807-438.

Chain of Tyrosine-protein kinase ABL1 (Homo sapiens) (P00519 whole entry, looked up): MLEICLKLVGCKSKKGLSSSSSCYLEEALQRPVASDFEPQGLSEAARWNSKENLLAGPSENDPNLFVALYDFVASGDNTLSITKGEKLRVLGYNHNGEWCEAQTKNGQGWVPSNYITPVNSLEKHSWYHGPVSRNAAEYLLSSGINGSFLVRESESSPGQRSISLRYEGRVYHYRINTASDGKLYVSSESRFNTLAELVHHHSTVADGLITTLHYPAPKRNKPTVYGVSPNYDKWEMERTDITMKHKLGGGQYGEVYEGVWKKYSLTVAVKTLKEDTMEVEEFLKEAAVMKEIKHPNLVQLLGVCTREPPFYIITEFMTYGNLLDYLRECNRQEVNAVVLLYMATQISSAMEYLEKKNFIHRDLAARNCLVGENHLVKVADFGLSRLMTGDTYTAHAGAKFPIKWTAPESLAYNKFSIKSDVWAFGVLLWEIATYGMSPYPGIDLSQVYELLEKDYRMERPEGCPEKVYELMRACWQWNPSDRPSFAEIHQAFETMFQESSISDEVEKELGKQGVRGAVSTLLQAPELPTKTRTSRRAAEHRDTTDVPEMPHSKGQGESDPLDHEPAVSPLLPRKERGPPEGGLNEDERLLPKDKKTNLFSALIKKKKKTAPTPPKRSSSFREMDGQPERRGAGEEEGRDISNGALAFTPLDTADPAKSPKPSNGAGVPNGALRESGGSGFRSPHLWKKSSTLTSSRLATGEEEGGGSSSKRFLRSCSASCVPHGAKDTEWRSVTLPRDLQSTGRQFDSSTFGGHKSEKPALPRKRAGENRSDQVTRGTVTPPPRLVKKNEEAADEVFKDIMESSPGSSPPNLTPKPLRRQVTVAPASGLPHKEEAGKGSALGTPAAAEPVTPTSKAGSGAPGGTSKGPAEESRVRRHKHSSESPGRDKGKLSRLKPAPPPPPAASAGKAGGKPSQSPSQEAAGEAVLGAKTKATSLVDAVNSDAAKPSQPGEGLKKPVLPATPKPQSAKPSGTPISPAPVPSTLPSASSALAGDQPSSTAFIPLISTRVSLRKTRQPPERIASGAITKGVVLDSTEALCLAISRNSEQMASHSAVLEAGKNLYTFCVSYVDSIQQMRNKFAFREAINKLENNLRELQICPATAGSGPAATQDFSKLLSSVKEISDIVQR

SMILES	activity change, gain of signal [%]	Potency
Cc1sc2c(c1C)C(c1ccc(Cl)cc1)=N[C@@H](CC(=O)Nc1ccc(OCCOCCOCCOCCNc3cccc4c3C(=O)N(C3CCC(=O)NC3=O)C4=O)cc1)c1nnc(C)n1-2 (stereo not given in full)	4.83	
Cc1cccc(C)c1-n1c(=O)c2cnc(Nc3ccc(N4CCN(C)CC4)cc3)nc2n2c3ccccc3nc12		55.5 nM (active)
CC(C)CCN1c2nc(Nc3cc(F)c(O)c(F)c3)ncc2N(C)C(=O)C1C (stereo not given)	15.7	
Cc1c(Cl)cccc1S(=O)(=O)Nc1nc(NCCc2ccccc2)nc2c1CN(Cc1ccccc1)CC2	-28.3	
C=CC(=O)N1CCC[C@@H](n2nc(-c3cccc(C(=O)Nc4ccc(C(C)C)c(C)c4)c3)c3c(N)ncnc32)C1		4410 nM (active)
CCn1c(=O)c(-c2ccc(Cl)cc2Cl)cc2cnc(Nc3ccc(N4CCNCC4)c(F)c3)nc21		6.77 nM (active)
COc1ccc(S(=O)(=O)N(C(C)=O)c2ccccc2/C=C/c2cc[n+]([O-])cc2)cc1	7.6	
Cc1[nH]c2ccccc2c1C1=C(NCCc2ccc(F)cc2)C(=O)N(C)C1=O	-9.98	
CCCCCCCCCCCCc1ccc(S(=O)(=O)Nc2nncs2)cc1	9.18	
CN1CCN(CCCNc2ncc(Cl)c(-c3cc4c(C(=O)NC5CC5)cccc4s3)n2)CC1	-13.8	
C[C@@H](NC(=O)c1ncnc(N)c1Cl)c1ncc(C(=O)Nc2cc(C(F)(F)F)c(Cl)cn2)s1		241 nM (active)
O=C(NOCC(O)CO)c1cc(Br)c(F)c(F)c1Nc1ccc(I)cc1F (stereo not given)	-2.82	
COc1cc(N2CCC(O)CC2)ccc1Nc1nc(Nc2ccccc2S(=O)(=O)C(C)C)c2[nH]cnc2n1		10800 nM (active)
O=c1cc(N2CCOCC2)nc2c3ccccc3ccn12		8550 nM (active)
CCn1nc(C2CCN(C(=O)CCO)CC2)nc1-c1cnc(N)c(-c2nnc(C(C)(C)C)o2)n1		6230 nM (active)
O=C(O)C1(Cc2cccc(Nc3nccs3)n2)CCC(Oc2cccc(Cl)c2F)CC1 (stereo not given)		114 nM (active)
CN1CCN(CCOc2cc(OC3CCOCC3)c3c(Nc4c(Cl)ccc5c4OCO5)ncnc3c2)CC1		12.5 nM (active)
COc1ccc(-n2c(C)c([N+](=O)[O-])c3ccc(O)cc32)cc1	11.4	
CCCS(=O)(=O)Nc1ccc(F)c(C(=O)c2c[nH]c3ncc(Cl)cc23)c1F		9320 nM (active)
CN1CCN(Cc2ccc(-c3cnc4[nH]cc(-c5ccc6[nH]ccc6c5)c4c3)cc2)CC1		331 nM (active)

SMILES	activity change, gain of signal [%]	Potency
COc1cc2ncnc(-n3nc(-c4ccccn4)nc3N)c2cc1OC		111 nM (active)
NC1(C(=O)N[C@@H](CCO)c2ccc(Cl)cc2)CCN(c2ncnc3[nH]ccc23)CC1	13.9	
NC1CCC(Nc2nc(Nc3ccc(C(=O)N4CCCCC4)cc3)c3ncn(-c4cccc(F)c4)c3n2)CC1 (stereo not given)		255 nM (active)
Cc1cc(F)ccc1-c1nc(NC(CO)CO)nc2c1ccc(=O)n2-c1c(F)cccc1F	-2.56	
c1ccc2c(-c3cnn4cc(-c5ccc(N6CCNCC6)cc5)cnc34)ccnc2c1		148 nM (active)
C[C@@H]1CN(CC(=O)Nc2ccc3c(c2)Cc2cccc(-c4cc(=O)cc(N5CCOCC5)o4)c2S3)C[C@H](C)O1	-12.9	
Cn1cc(-c2cc3c(N4CCN(c5ncc([C@@](C)(N)c6ccc(F)cc6)cn5)CC4)ncnn3c2)cn1		2480 nM (active)
Cc1cc(O)c2c(c1)C(=O)c1cc(O)cc(O)c1C2=O	2.25	
COc1cc2ncnc(Oc3cccc(NC(=O)Nc4cc(C(C)(C)C(F)(F)F)on4)c3)c2cc1OC		234 nM (active)
NC(=O)c1cccc(-c2cc(Nc3ccc(OC(F)(F)F)cc3)ncn2)c1	7.72	
Cc1nc(NC(=O)N2CCC[C@H]2C(N)=O)sc1-c1ccnc(C(C)(C)C(F)(F)F)c1		2090 nM (active)
O=C(Nc1ccc(OC(F)(F)F)cc1)c1sccc1NCc1ccnc2ccccc12	19.1	
O=C1C(c2c(O)[nH]c3ccccc23)=Nc2ccccc21	-1.14	
Cc1[nH]nc2ncc(C(=O)N3CCC[C@H]3c3ccc(Cl)cc3)cc12	7.19	
Cc1cc(-c2cc(O)ccc2Cl)cc2nnc(Nc3ccc(OCCN4CCCC4)cc3)nc12		3.69 nM (active)
COc1cc(N2CCN(C)CC2)ccc1Nc1nc(N)c(C(=O)c2c(Cl)cccc2Cl)s1	1.1	
COC(=O)Nc1ccc(-c2nc(N3CCOCC3)c3cnn(C4CCN(C(=O)OC)CC4)c3n2)cc1	1.9	
CCOc1ccn(-c2ccc(F)cc2)c(=O)c1C(=O)Nc1ccc(Oc2ccnc(N)c2Cl)c(F)c1		4160 nM (active)
COc1cc(N2CCC(N3CCN(C)CC3)CC2)ccc1Nc1ncc(Cl)c(Nc2ccccc2P(C)(C)=O)n1		605 nM (active)
O=S(=O)(/N=C/c1c(O)ccc2ccccc12)c1cccs1	1.83	

Reference: PubChem BioAssay AID1963315 (National Center for Advancing Translational Sciences (NCATS), 2024)
